# PubChem BioAssay (Tox21)
# Records with an inconclusive call do not appear. Active and inactive are the calls of the source. The call rests on the fitted dose curve; in most records, active means well fitted activation curve with a large enough effect; inconclusive means small, poorly fitted or top-dose-only effect; inactive means flat fitted curve, though single readings scatter. Residues, ends and D or L forms follow the SMILES beside them.
# Experiment: qHTS assay to identify small molecule phospholipidosis (PLD) inducers (AID 1259344)
# Conditions: HepG2 phospholipidosis, LipidTOX Red imaging, 24 h; series mostly up to 38.3 µM
# Description: National Center for Advancing Translational Sciences [NCATS]
# Drug-induced Phospholipidosis (PLD) caused by cationic amphiphilic drugs is characterized by the appearance of unicentric or multicentric-lamellar bodies when viewed under electron microscope. Electron microscopy is the gold standard method for PLD detection, however, this method is time-consuming and labor intensive, making it unsuitable for evaluating a large set of compounds. A cell-based phospholipidosis assay has been developed using the LipidTox reagent in HepG2 cells and miniaturized into a 1536-well plate format. Drug induced phospholipid accumulation is stained with the LipidTox dyes in red color which then is determined using an automated high content screening system.
# HepG2 cells are dispensed at 900 cells/3 uL/well into Collagen I-coated 1536-well black-wall/clear-bottom assay plates (Greiner Bio-One, Monroe, NC) using the Multidrop Combi 8 channel dispenser (Thermo Fisher, Waltham, MA, USA). The assay plates are incubated at 37 C for 4 hours to allow the cell attachment. 3 uL of 1:500 LipidTOX Red dye is added using the dispenser, and then 23 nL compounds are added via a Wako Pintool station (Wako Automation, San Diego, CA). Amiodarone, a known PLD inducer, was used as a positive control and DMSO was used as a negative control. The assay plates were then incubated at 37 C for 24 hours.
# For fixations, 4 uL of 8% paraformaldehyde fixative solution containing 10 ug/mL Hoechst 33342 in Dulbecco's phosphate-buffered saline (DPBS) is added using a Kalypsys washer/dispenser (Kalypsys, San Diego, CA, USA). After incubation at room temperature for 30 min, the assay plates are washed once with DPBS using a Kalypsys washer/dispenser. The assay plates are then sealed and stored at 4 C before imaging. The fluorescence intensities (595 nm excitation, 615 nm emission for LipidTOX; 352 nm excitation, 461 nm emission for Hoechst 33342) are measured using an ImageXpress Micro Widefield High Content Screening System (Molecular Devices, Sunnyvale, CA, USA) with a 20x Plan Fluor objective. Images are acquired for one site in each well and analyzed with the MetaXpress software (Molecular Devices) using the Transfluor module. Several algorithmic outputs, such as pit count per well, pit count per cell, pit integrated intensity per well, and pit integrated intensity per cell, are used for quantitative image analysis for PLD.
row,Structure (SMILES),outcome
1,CCCCOC(=O)CC(CC(=O)OCCCC)(OC(C)=O)C(=O)OCCCC,inactive
2,CCCCC1C(=O)N(c2ccccc2)N(c2ccccc2)C1=O,inactive
3,NC(N)=NC(=O)c1nc(Cl)c(N)nc1N,inactive
4,CCCC(CCC)C(=O)O,inactive
5,COc1ccc2[nH]cc(CCNC(C)=O)c2c1,inactive
6,NC(=O)NC1NC(=O)NC1=O (stereo not given),inactive
7,CC(=O)NS(=O)(=O)c1ccc(N)cc1,inactive
8,Cc1ccc(C)c(OCCCC(C)(C)C(=O)O)c1,inactive
9,O=C1CN(/N=C/c2ccc([N+](=O)[O-])o2)C(=O)N1,inactive
10,NNC(=O)c1ccncc1,inactive
11,Nc1ccc(O)c(C(=O)O)c1,inactive
12,Cc1ccc(S(=O)(=O)NC(=O)NN2CCCCCC2)cc1,inactive
13,Cn1cc[nH]c1=S,inactive
14,CCCCC(CC)COC(=O)/C=C/c1ccc(OC)cc1 (stereo not given),inactive
15,C1N2CN3CN1CN(C2)C3,inactive
16,c1ccc2[nH]ccc2c1,inactive
17,Cc1cc(=O)[nH]c(=S)[nH]1,inactive
18,CCCNC(=O)NS(=O)(=O)c1ccc(Cl)cc1,inactive
19,CC1(C)[C@@H]2CC[C@@]1(C)C(=O)C2,inactive
20,NC(=O)c1ccccc1O,inactive

row,Structure (SMILES),outcome
1,NC(=O)c1cnccn1,inactive
2,CC(=O)OCC(COC(C)=O)OC(C)=O,inactive
3,CNC[C@H](O)c1cccc(O)c1,inactive
4,NS(=O)(=O)c1cc(C(=O)O)c(NCc2ccco2)cc1Cl,inactive
5,Cc1cc(=O)n(-c2ccccc2)n1C,inactive
6,CC(C)(Oc1ccc(C2CC2(Cl)Cl)cc1)C(=O)O (stereo not given),inactive
7,CC(C)[C@@H]1CC[C@@H](C)C[C@H]1O,inactive
8,CC(O)C(=O)O (stereo not given),inactive
9,CCC1(c2ccccc2)C(=O)NCNC1=O,inactive
10,O=C(O)c1cc(N=Nc2ccc(S(=O)(=O)Nc3ccccn3)cc2)ccc1O,inactive
11,COC(=O)[C@H](Cc1ccccc1)NC(=O)[C@@H](N)CC(=O)O (H-Asp-Phe-OMe),inactive
12,Cc1noc(NS(=O)(=O)c2ccc(N)cc2)c1C,inactive
13,CCCC(O)C(CC)CO (stereo not given),inactive
14,O=C(c1ccccc1)C(O)c1ccccc1 (stereo not given),inactive
15,CC(O)CN(CCN(CC(C)O)CC(C)O)CC(C)O (stereo not given),inactive
16,CCCCCCCCCCCCCCCC(=O)O,inactive
17,O=C(O)c1cccnc1,inactive
18,C/C=C/c1ccc(OC)cc1,inactive
19,Cn1c(=O)c2[nH]cnc2n(C)c1=O,inactive
20,CCCN(CCC)S(=O)(=O)c1ccc(C(=O)O)cc1,inactive
